Measurements from PubChem BioAssay (NCATS).
Inconclusive results are not listed. Entries that show only a call come without a potency. Calls of active or inactive are those of the source. Calls follow the shape of the dose curve; as a rule, active = well fitted inhibition curve with a large enough effect; inconclusive = small, poorly fitted or top-dose-only effect; inactive = flat fitted curve, though single readings scatter.

system: CRL-7250; experiment: qHTS assay to identify novel small-molecules to repurpose for Merkel cell carcinoma treatment (AID 1296009); details: MCC and control cell lines, CellTiter-Glo viability, 72 h; series mostly up to 92 µM; also: nearly all actives have a fitted effect of over 60% in size
Procedure, shortened: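 Luminescence from CellTiter-Glo, read 10 min after addition at room temperature, reported viability following a 72 hr, 37 degree celsius treatment with NPC or MIPE compounds in titration; values normalized to plate controls.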

**Q.** With `C=C[C@H]1C(O[C@@H]2O[C@H](CO)[C@@H](O)[C@H](O)[C@H]2O)OC=C2C(=O)N3CCc4c([nH]c5ccccc45)[C@H]3C[C@H]21` (stereo not given in full) as the compound, how does the Potency read?
**A.** inactive

**Q.** `CC(=O)OC[C@]12[C@H](OC(C)=O)[C@H](OC(=O)c3ccccc3)[C@@H]3[C@@H](OC(C)=O)[C@]1(OC3(C)C)[C@H](C)C[C@H](OC(=O)c1ccccc1)[C@@H]2OC(=O)c1ccccc1` was tested. Which Potency did it give?
**A.** inactive

**Q.** Which Potency does the source give for `O=C(/C=C/c1ccc(O)cc1)OCC1OC(O)C(OC2OC(CO)C(O)C(O)C2O)C(O)C1O` (stereo not given) here?
**A.** inactive

**Q.** With `CCNC(=O)[C@@H]1CCCN1C(=O)[C@H](CCCN=C(N)N)NC(=O)[C@H](CC(C)C)NC(=O)[C@@H](C)NC(=O)[C@H](Cc1ccc(O)cc1)NC(=O)[C@H](CO)NC(=O)[C@H](Cc1c[nH]c2ccccc12)NC(=O)[C@H](Cc1cnc[nH]1)NC(=O)[C@@H]1CCC(=O)N1` as the compound, how does the Potency read?
**A.** inactive

**Q.** How did the Potency turn out when `O=C(O)C[C@H]1CCC(=O)[C@@H]1C/C=C\CCO` was run?
**A.** inactive

**Q.** For `COC1=CC(=O)O[C@@H](/C=C/c2ccccc2)[C@@H]1O`, which Potency is on record?
**A.** inactive

**Q.** `COc1c(O)cc2c(c1O)C(=O)O[C@H](C)[C@H]2O` was tested. Which Potency did it give?
**A.** inactive

**Q.** Which Potency does the source give for `COC1C=C([C@@H]2CC=C3[C@@]4(C)C(CC[C@]32C)[C@@]2(C)C=CC(=O)C(C)(C)C2C[C@H]4OC(C)=O)C(=O)O1` (stereo not given in full) here?
**A.** inactive

**Q.** `Clc1ncoc1-c1c[nH]c2ccccc12` was tested. Which Potency did it give?
**A.** inactive

**Q.** For `C=C1CCC2C(C)(COC3OC(COC(=O)CC(=O)O)C(O)C(O)C3O)CCCC2(C)C1CCC1=CCOC1=O` (stereo not given), which Potency is on record?
**A.** inactive

**Q.** `CC[C@H](NC(=O)c1c(O)c(-c2ccccc2)nc2ccccc12)c1ccccc1` was tested. Which Potency did it give?
**A.** inactive

**Q.** For `O=c1ccn(C2OC(CO)C(O)C2O)c(=O)[nH]1` (stereo not given), which Potency is on record?
**A.** inactive

**Q.** For `CC(=O)O[C@@H]1C(=O)C(C)=C(CCC(C)CC(=O)O)[C@@]2(C)CCCC(C)(C)C12` (stereo not given in full), which Potency is on record?
**A.** inactive

**Q.** How did the Potency turn out when `OCC1OC(Oc2cc(O)cc(/C=C/c3ccc(OC4OC(CO)C(O)C(O)C4O)cc3O)c2)C(O)C(O)C1O` (stereo not given) was run?
**A.** inactive

**Q.** How did the Potency turn out when `COC(=O)c1cc(OC)cc(OC)c1C(=O)c1c(OC)cc2c(c1O)C1CCC(O)C(C)(O2)O1` (stereo not given) was run?
**A.** inactive

**Q.** How did the Potency turn out when `CC1(C)CC[C@]2(C(=O)O[C@@H]3O[C@H](CO)[C@@H](O)[C@H](O)[C@H]3O)CC[C@]3(C)C(=CCC4[C@@]5(C)C[C@@H](O)[C@H](O)[C@](C)(C=O)C5CC[C@]43C)[C@@H]2[C@@H]1O` (stereo not given in full) was run?
**A.** inactive

**Q.** How did the Potency turn out when `C[C@@H]1CCC2C(C)(C)[C@H](O)CC[C@]2(C)[C@@]12Cc1c(O)cc3c(c1O2)CN([C@@H](CCC(=O)O)C(=O)O)C3=O` (stereo not given in full) was run?
**A.** inactive

**Q.** Which Potency does the source give for `Nc1nc2c(s1)CCN(Cc1ccc(Cl)cc1)CC2` here?
**A.** inactive

**Q.** `CC(=O)O[C@H]1C[C@@]2(C)[C@@H](C[C@@H](O)[C@H]3[C@@]4(C)CC[C@@H](O)[C@@H](C)[C@@H]4CC[C@@]32C)/C1=C(\CCC=C(C)C)C(=O)O` was tested. Which Potency did it give?
**A.** inactive

**Q.** With `C=C1CC[C@@H]2[C@](C)(CO[C@@H]3O[C@H](CO)[C@@H](O)[C@H](O)[C@H]3O)CCC[C@@]2(C)[C@@H]1CCC1=CCOC1=O` as the compound, how does the Potency read?
**A.** inactive

**Q.** With `CCCCCCCOc1cc2c(cc1/C(C)=C/c1ccc(C(=O)O)cc1)C(C)(C)CCS2(=O)=O` as the compound, how does the Potency read?
**A.** inactive

**Q.** With `C=C1CC[C@H]2[C@@](C)(CCC(OC3OC(CO)C(O)C(O)C3O)[C@@]2(C)CO)C1C(=O)CC1=CCOC1=O` (stereo not given in full) as the compound, how does the Potency read?
**A.** inactive

**Q.** With `CC1(C)CC[C@]2(C(=O)O[C@@H]3O[C@H](CO)[C@@H](O)[C@H](O)[C@H]3O)CC[C@]3(C)C(=CCC4[C@@]5(C)C[C@@H](O)[C@H](O)C(C)(C)C5[C@H](O)C[C@]43C)[C@@H]2[C@@H]1O` (stereo not given in full) as the compound, how does the Potency read?
**A.** inactive

**Q.** With `Cc1oc(S(=O)(=O)N2CCCCC2)cc1NC(=O)Nc1ccccc1` as the compound, how does the Potency read?
**A.** inactive

**Q.** How did the Potency turn out when `O=C(O)/C=C/c1ccc(O[C@@H]2O[C@H](CO)[C@@H](O)[C@H](O)[C@H]2O)cc1` was run?
**A.** inactive

**Q.** For `O=C(NC1CCN(CC(F)(F)F)CC1)c1ccc(-c2cccc(F)c2)nc1`, which Potency is on record?
**A.** inactive

**Q.** How did the Potency turn out when `Cc1c(C(=O)NCc2cccnc2)nn(-c2ccc(Cl)cc2Cl)c1-c1ccc(Cl)cc1` was run?
**A.** inactive

**Q.** `CC(=O)N[C@H]1[C@H](O[C@H]2CC[C@@]3(C)C(CC[C@]4(C)C3CC=C3C5CC(C)(C)CC[C@]5(C(=O)O)[C@H](O[C@@H]5O[C@H](CO)[C@@H](O)[C@H](O)[C@H]5O)C[C@]34C)C2(C)C)O[C@H](CO[C@@H]2OC[C@H](O)[C@H](O)[C@H]2O[C@@H]2OC[C@@H](O)[C@H](O)[C@H]2O)[C@@H](O)[C@@H]1O` (stereo not given in full) was tested. Which outcome did it give?
**A.** inactive [at 9.27 µM]

**Q.** How did the Potency turn out when `CCOC(=O)c1cc(C#N)c(N2CCC(C(=O)NS(=O)(=O)Cc3ccccc3)CC2)nc1C` was run?
**A.** inactive

**Q.** `COc1ccc(/C=C/C(=O)O[C@H]2[C@@H]3C=CO[C@@H](O[C@@H]4O[C@H](CO)[C@@H](O)[C@H](O)[C@H]4O)[C@@H]3[C@@]3(CO)O[C@@H]23)cc1O` was tested. Which Potency did it give?
**A.** inactive

**Q.** `O=C(NCc1nc2ccccc2c(=O)n1-c1ccc(F)cc1)Nc1ccc(Cl)c(C(F)(F)F)c1` was tested. Which Potency did it give?
**A.** inactive

**Q.** Which Potency does the source give for `C[C@@H]1C[C@@H](O)[C@@]2(CO)C(CO)=CCC[C@@H]2[C@@]12C[C@@H](c1ccoc1)OC2=O` here?
**A.** inactive

**Q.** How did the Potency turn out when `CC1=C2C[C@H]3O[C@@]3(C)CCC3O[C@@]3(C)C[C@@]2(O)OC1=O` (stereo not given in full) was run?
**A.** inactive

**Q.** Which Potency does the source give for `O=C(OC[C@@]1(O)CO[C@@H](O[C@H]2[C@H](Oc3ccc(O)cc3)O[C@H](CO)[C@@H](O)[C@@H]2O)[C@@H]1O)c1ccc(O)cc1` here?
**A.** inactive

**Q.** How did the Potency turn out when `CC(/C=C/[C@]1(O)[C@@]2(C)CO[C@@]1(C)C[C@@H](O)C2)=C\C(=O)O[C@@H]1O[C@H](CO)[C@@H](O)[C@H](O)[C@H]1O` was run?
**A.** inactive

**Q.** How did the Potency turn out when `C1=Cc2ccccc2C(=C2CCN(CCCCc3nn[nH]n3)CC2)c2ccccc21` was run?
**A.** inactive

**Q.** How did the outcome turn out when `COc1cc(Nc2nc3c(s2)CCCC3c2ccccc2)ccc1-n1cnc(C)c1` (stereo not given) was run?
**A.** inactive [at 9.27 µM]

**Q.** How did the Potency turn out when `CCC/C=C/C=C/C1CC(O)C2(O)C(=O)OCC12` (stereo not given) was run?
**A.** inactive

**Q.** `COc1cc(/C=C/C(=O)O[C@H]2[C@H](O)[C@@H](CO)O[C@@]2(CO)O[C@H]2O[C@H](COC(=O)c3ccc(O)cc3)[C@@H](O)[C@H](O)[C@H]2O)cc(OC)c1OC` was tested. Which Potency did it give?
**A.** inactive

**Q.** Which Potency does the source give for `CCCCc1ccc(NS(=O)(=O)c2ccc(F)cc2)cc1` here?
**A.** inactive
